Experimental findings from PubChem BioAssay (NCI) are described below.

This is part of a sample that, as a whole, favours compounds with a hit. Of some 83,000 tested, about 20% had one in any assay.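 Assay: single dose, 48 h. Readout: percent growth (0 = no net growth; negative = cell death). Active: <10.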 A number with no mark means an inactive call. Activity calls are given as the source filed them.

The test system of the test is MDA-MB-468 breast. In words: NCI-60 one-dose screen, 48 h (100 = growth as untreated, 0 = no growth, -100 = all killed). To be noted: 10 µM unless noted.
With `Oc1ccc(N=Cc2ccccc2O)cc1`, the growth is 93.3%. For the molecule `Fc1ccc(-c2nc(C(Cl)Cl)nc3cc(-c4ccccc4)nn23)cc1`, the growth was -52.7% (active). `CN1CCN(c2ccc(Nc3nc(NCCCNS(=O)(=O)c4ccccc4)c4sccc4n3)cc2)CC1`: the growth was 30.3%. Regarding `Cc1cccc(C[C@H](NC(=O)Nc2ccc(Cl)cc2F)C(=O)N[C@@H]2C(=O)N3C[C@H](OC(=O)CCN(C)C)C[C@H]3C(=O)N3CCCC[C@H]3C(=O)N[C@@H](C)C(=O)N3C[C@H](C)C[C@H]3C(=O)O[C@H]2C)c1`, the growth is 9.39% (active). With `CNC(=O)c1cc(Oc2ccc3c(c2)sc2nc(-c4cc(OC)c(OC)c(OC)c4)cn23)ccn1`, the growth is 4.35% (active). On to `Cc1cccc(NC(=O)Nc2ccc(-c3ccc4c(c3)NC(=O)/C4=C\c3ccc[nH]3)cc2)c1`, for which the growth is -0.651% (active). The value for `CN(C)c1ccc(/C=N/N=C(\C#N)[S][Sn]([Cl])([c]2ccccc2)[c]2ccccc2)cc1` was -76.8% (active); that for `O=c1c(CNc2ccc(S(=O)(=O)Nc3ncccn3)cc2)coc2ccccc12` was 108%; that for `CC(C)(C)OC(=O)N1CCN(S(=O)(=O)/N=C2\NC(=O)NC2=C(Cl)Cl)CC1` was 63.7%. Take `COC12C=C/C(=C(/C(=O)OCc3csc(SC)n3)C(=O)CCCCCCCCC3(OC)C=C/C(=C(/C(=O)OCc4cnc(SC)s4)C(=O)CCCCCCCC1)O3)O2` (stereo not given): the growth is 29.5%.

Regarding `CCN=C1C=CC(=C(c2ccc(N(C)C)cc2)c2ccc(N(C)C)cc2)c2ccccc21`, the growth was -26.8% (active). Consider `OCCNCCNc1c2ccccc2nc2ccccc12`, for which the growth is 37.4%.

As for `NC(=S)N/N=C\c1nccc2c(N)cccc12`, the growth is -18.6% (active). For `COc1ccc(/C=C2\CCCC3=C2NC(C)=NC3c2ccc(OC)c(OC)c2)cc1OC` (stereo not given), the growth was -10.3% (active). For `O=C(N/N=C/c1c(Cl)cccc1Cl)c1ccc(C(F)(F)F)nc1Nc1cccc(C(F)(F)F)c1`, the growth was 11.9%. Turning to `CCN(CC)CCCNc1cc(OC)cc2cccnc12`, the growth is 59%. On to `COc1ccc(C(=O)/C=C/c2cc3ccccc3n3nnnc23)cc1`, for which the growth was 96.8%.

As for `CC(=O)c1nc2ccccc2n1CC(=O)c1cccc(Cl)c1`, the growth is 32.7%. For `COc1ccc2nccc(Cl)c2c1`, the growth is 100%. For `NC(=O)c1cc(Cl)ccc1NC(=O)c1ccccc1-c1ccccc1` the value was 25.4%; for `O=C(Nc1ccccc1Cl)c1cnc2ccc(C3CCNCC3)cn12`, 63.3%. The value for `CCCCOc1nc2c(C)cccc2cc1-c1cc(-c2ccc(Cl)cc2)nc(-c2ccc(Cl)cc2)c1` was 102%; that for `CCC/C=C(\C)C(C)(C#N)C(=O)OCC` (stereo not given) was 102%. Turning to `Clc1ccc(Nc2ccnc(N3CCN(c4ccnc5cc(Cl)ccc45)CC3)n2)cc1`, the growth was 39.4%. Take `Cc1nc2ccccc2c(/C=C/c2ccc(F)cc2)c1C(=O)/C=C/c1ccccc1`: the growth is 17%. On to `O=C(c1ccccc1)C(Br)C(Br)c1cccc([N+](=O)[O-])c1` (stereo not given), for which the growth was -66.4% (active). As to `CCc1c(C(=O)Nc2ccc3ccccc3c2)[nH]c(C)c1C(C)=O`, the growth was 83.7%. Turning to `O=[N+]([O-])c1ccc(N/N=C(/C(=N/Nc2ccc([N+](=O)[O-])cc2)c2ccccc2)c2ccccc2)cc1`, the growth is 80.6%. Regarding `O=C(Nc1ccc(NC(=O)c2cc(=O)[nH]c3ccccc23)cc1)Nc1cccc(C(F)(F)F)c1`, the growth is 24.6%. For the molecule `CC/C(=C/c1c(O)cccc1OC)c1ccc2c(OC)cccc2[o+]1`, the growth is 95.1%. For `Cc1cc([C@@H](C)Nc2ccccc2C(=O)O)c2nc(N3CCOCC3)cc(=O)n2c1`, the growth was 9.76% (active). Take `COc1ccc2c(c1)C(C)Cc1c(ncnc1-n1cnc3cc(C)ccc31)N2C` (stereo not given): the growth is 7.23% (active).

For `CC(c1ccccc1)N1C(=O)/C(=C/c2csc(C#N)n2)SC1=S` (stereo not given), the growth was 63.5%.

Consider `Cc1cc(Cl)ccc1NC(=O)c1cc2ccccc2cc1O`, for which the growth is -9.61% (active). On to `CCOC(=O)c1nnn(Cc2cc(=O)oc3c2ccc2ccccc23)c1C`, for which the growth is 103%. Regarding `CO/N=C1\CCc2c(sc(NC(=O)c3cccc(C(F)(F)F)c3)c2C(N)=O)C1`, the growth was 29.9%. For the molecule `O=C(N=Nc1c(O)[nH]c2ccccc12)Nc1ccc(Br)cc1`, the growth is 70.5%. On to `C=CCn1c(SCC(=O)Nc2ccc(C(=O)/C=C/c3ccc(Cl)cc3)cc2)nnc1-c1cc(-c2ccc(S(N)(=O)=O)cc2)nc2ccccc12`, for which the growth was 90.2%.

Regarding `O=S(=O)(NCCCNc1cc(-c2c(-c3cccc(O)c3)nc3sccn23)ccn1)c1cccc2ccccc12`, the growth was 38.3%. `Cc1ccc(S(=O)(=O)Nc2cccc3[nH]c(C(F)(F)F)nc23)cc1`: the growth is 5.86% (active).
